Pf apPOL block: Pf-apPOL inhibitors, biochemical, fluorescence; Plasmodium falciparum apicoplast DNA polymerase (apPOL); Recombinant Pf-apPOL, molecular beacon fluorescence, 1.5 h; inhibition, % at 10 µM; AID 1794808, 2022; 210,000 tested, 0.25% active
mHTT CaM bind: mutant huntingtin-calmodulin interaction inhibitors – biochemical, AlphaScreen, primary screen; P42858; AlphaScreen His-mHTT/GST-CaM binding, luminescence; inhibition, % at 15 µM; 190,000 tested, 3.6% active
Numbers stand for hits; - = inactive; . = not tested or not shown. Most compounds without a hit are left out; they make up all but 3.6% or so of the library. No stated cut-off is given here; in the data, active means inhibition above about 50%; inactive means the rest.

SMILES	Pf apPOL block	mHTT CaM bind
COc1cc(C2CC(=O)Nc3n[nH]c(C)c32)ccc1OCc1cccc(C)c1 (stereo not given)	-	-
O=C(NCc1cccc(C(F)(F)F)c1)C1CCN(c2cncnc2N2CCCC2)CC1	-	63
Clc1ccc(N2COc3cc4c(cc3C2)OCO4)cc1	-	-
Cc1ccccc1NC(=O)CN1CCC(c2nc(-c3ccncc3)no2)CC1	-	-
CCNc1cc(N2CCC(CCC(=O)N(C)Cc3cn(C)nc3C)CC2)ncn1	-	-
COc1ccc(Br)cc1/C=C/c1ccc2cccc(O)c2n1	-	-
CCNC(=O)C1Cc2ccccc2N2CCN(c3cc(Cl)ccc3OC)CC12 (stereo not given)	-	-
O=C(c1ccc2ncnc(N3CCCC3)c2c1)N1CCCCC1	-	-
COc1cc(C2Nc3c(Cl)cccc3C3C=CCC32)cc(OC)c1OC (stereo not given)	-	70
COc1ccc(OC)c(C2CC(c3ccc(Br)cc3)Nc3ncnn32)c1 (stereo not given)	-	61
COc1ccccc1NC(=O)c1c(N)sc2c1CCCC2	-	-
Cc1cccc(CC(=O)N2CCc3c(nc4cc(-c5ccccc5)[nH]n4c3=O)C2)c1	-	74.4
CS(=O)(=O)Nc1ccc(Cl)cc1Cl	.	-
Cn1c(=O)c2c(-c3ccccc3)n(-c3ccccc3)cc2n(C)c1=O	-	-
Cc1nc2nc(SCC(=O)NCC3CCCO3)nn2c(C)c1Cc1c(F)cccc1Cl (stereo not given)	-	70
CCc1ccc(/C=C2\C(=O)Nc3ccc(Cl)cc32)cc1	-	-
C=CCn1c2ccccc2c2nnc(SCC(=O)Nc3nc4ccccc4s3)nc21	-	-
Cc1cccc(C(=O)N2CCCC(C(=O)Nc3ccc(C)c(C)c3)C2)c1 (stereo not given)	-	-
O=c1[nH]c2c(=O)[nH]c(=S)[nH]c2nc1C=C(O)c1ccccc1	90	.
Cc1cc2c(c(C)c1Cl)C(c1ccc3c(c1)OCO3)CC(O)(c1ccccc1)O2 (stereo not given)	-	86
Cc1ccc(NC(=O)CN2CCc3ccccc3C2C(=O)N2CCC(C)CC2)c(F)c1 (stereo not given)	-	-
O=[N+]([O-])c1cc2c(cc1C=Nc1ccc(I)cc1)OCO2	-	64
COc1ccccc1CN1COc2ccc3c(c2C1)OC(=Cc1cccnc1)C3=O	-	-
N#Cc1c(N)n[nH]c1-c1ccc(Cl)cc1	-	.
Cc1ccc(/C=N/NC(N)=S)s1	.	-
SMILES	Pf apPOL block	mHTT CaM bind
CCOc1ccc(CN2CCCC2c2cc(C)on2)cc1 (stereo not given)	-	-
Cc1ccc(C)c(-c2coc(-c3ccc(N)cc3)n2)c1	-	53.1
CCOc1cc(/C=C2\C(=O)NN(c3ccc(Br)cc3)C2=O)cc(Cl)c1O	-	-
Cc1ccc(C)c(N2CCN(C(=O)CCCN3C(=O)CCn4nc(C)cc43)CC2)c1	-	-
CC(C)N1C(=O)C(C)(C(=O)Nc2ccc(F)cc2)Oc2cccnc21 (stereo not given)	-	-
Cc1ccc(C)n1-c1ccc2ncccc2c1	-	67
O=C(c1ccsc1)N1CCN(c2nnc3c(Cl)cccn23)CC1	-	-
c1ccc(CNCCN2CCNCC2)nc1	-	100
Cc1ccc(S(=O)(=O)N2CCc3ccccc32)cc1[N+](=O)[O-]	-	-
Cc1ncsc1CN1CCC(c2nc(-c3ccccc3)no2)C1 (stereo not given)	-	-
CS(=O)(=O)N1CCCC(C(=O)Nc2nnc(-c3ccno3)o2)C1 (stereo not given)	-	50
CC1NC2(C(=O)N(C/C=C/c3ccccc3)c3ccccc32)C2C(=O)N(Cc3ccccc3)C(=O)C12 (stereo not given)	-	52.0
O=C1C=CC(=O)N1c1ccc(Oc2cccc(Oc3ccc(N4C(=O)C=CC4=O)cc3)c2)cc1	-	91
CCCCc1c(C)c(C#N)c2nc3ccccc3n2c1NCCN1CCOCC1	-	-
Cc1cccc(N=Cc2cc3c(cc2[N+](=O)[O-])OCO3)c1C	-	89
COc1ccc(-c2nc3ccc(N=Cc4cc5c(cc4[N+](=O)[O-])OCO5)cc3o2)cc1	-	-
COc1cccc(-c2cc3n(n2)CCCN(Cc2ccncc2)C3)c1	-	-
CCn1cnc2ccc(-c3noc(-c4cccc(OC)c4)n3)cc21	-	76.0
N#CC1=C(N)SC(N)=C(C#N)C1c1ccc([N+](=O)[O-])s1	.	67
Cc1cc(C)n2nc(SCC(=O)NCCC3=CCCCC3)nc2n1	-	-
COc1ccccc1C(=O)Nc1cc(Br)cc2cccnc12	-	-
CCOc1cc([N+](=O)[O-])cc(C=Nc2ccc3ncccc3c2)c1O	-	-
CCOc1cccc(CN2CCc3nc(Nc4cc(OC)ccc4OC)ncc3C2)c1	-	-
c1coc(CN2COc3cc4c(cc3C2)OCN(Cc2ccco2)C4)c1	.	-
COc1ccc(C)cc1NC(=O)c1cc(S(=O)(=O)N2CCc3ccccc32)ccc1F	-	-

Screening results: PubChem BioAssay, University of Kansas High Throughput Screening Laboratory
